Results filed as inconclusive are left out. Active and inactive are the calls of the source. Rule for the calls, unless noted: active = hit-call score of the fitted dose curve at least 0.9, where 1 is the maximum; inactive = score below 0.9.
Tests used:
[1] = ACEA_ER_80hr: ACEA Biosciences xCELLigence Real-Time Cell Analysis on Estrogen Receptor Agonism for Proliferation (AID 2282667; active = hit-call score of the fitted dose curve at least 0.9, where 1 is the maximum); conditions: T47D proliferation, impedance (xCELLigence), 80 h
Procedure, shortened: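 Real-time electrical impedance tracked growth of the human breast line T47D, with the 80 h post-dosing value used. Dosing spanned eight 1:4 steps down from a 100 uM final top concentration, run in duplicate.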

[2] = APR_HepG2_CellCycleArrest_24hr: Apredica 24-hour HepG2 Assay for Cell Cycle Arrest (AID 2282905); conditions: imaging, actives raise or lower the signal;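 note: cell cycle arrest scored as ratio of 2N to 4N nuclear DNA content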
Procedure, shortened: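 Step one: dose HepG2 with test compounds, 0.39–200 uM, 0.5% DMSO, 24 hr. Step two: fix, permeabilize, stain nuclei with Hoechst 33342. Step three: image six fields per well at 20x, quantify DNA content, fit bidirectionally relative to DMSO.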

[3] = APR_HepG2_NuclearSize_24hr: Apredica 24-hour HepG2 Assay for Nuclear Size (AID 2282907); conditions: high-content imaging, actives raise or lower the signal
Procedure, shortened: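 After fixation and permeabilization, 24-hr-treated HepG2 cells were stained with Hoechst 33342 and imaged on an ArrayScan (20x). Doses spanned 0.39–200 uM in duplicate. Nuclear diameter changes in either direction were fitted relative to 0.5% DMSO controls.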

[4] = APR_HepG2_CellLoss_24hr: Apredica 24-hour HepG2 Assay for Cell Loss (AID 2282908); conditions: high-content imaging;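 for AC50: fit in both directions so a hit may be cell loss or gain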
Procedure, shortened: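 Duplicate wells received compound at ten concentrations (0.39–200 uM; final DMSO 0.5% v/v). After fixation with formaldehyde, nuclei stained with Hoechst 33342 were imaged at 20x. Loss or gain of cell count was fitted relative to DMSO controls.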

[5] = APR_HepG2_MicrotubuleCSK_24hr: Apredica 24-hour HepG2 Assay for Microtubule CSK Stabilty (AID 2282909); conditions: HepG2 microtubule cytoskeleton imaging, actives raise or lower the signal
Procedure, shortened: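 Microtubule stability is scored from tubulin immunofluorescence in fixed HepG2 cells imaged at 20x. Cells receive ten compound concentrations up to 200 uM for 24 h; taxol and DMSO serve as positive and negative controls.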

[6] = APR_HepG2_MitoticArrest_24hr: Apredica 24-hour HepG2 Assay for Mitotic Arrest (AID 2282910); conditions: high-content imaging, actives raise or lower the signal
Procedure, shortened: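 HepG2, 24 hr dosing, 0.39–200 uM, 0.5% DMSO final. Formaldehyde-fixed, Triton-permeabilised, anti-phospho-histone H3 plus Hoechst. ArrayScan imaging at 20x; bidirectional fit vs DMSO baseline.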

[7] = APR_HepG2_MitoMembPot_24hr: Apredica 24-hour HepG2 Assay for Mitochondrial Membrane Potential (AID 2282911); conditions: imaging, actives raise or lower the signal
Procedure, shortened: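 Cells are dosed for 24 hr across 0.39 to 200 uM with solvent held at 0.5% DMSO. They are then stained with 250 nM MitoTracker Red CMXRos for 30 min, fixed in 3.7% formaldehyde and imaged.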

[8] = APR_HepG2_MitoMass_24hr: Apredica 24-hour HepG2 Assay for Mitochondrial Mass (AID 2282912); conditions: high-content imaging, actives raise or lower the signal
Procedure, shortened: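 Readout: fluorescence of MitoTracker Red CMXRos (250 nM, added 30 min pre-fixation) in fixed HepG2 cells imaged by HCS. Exposure lasted 24 hr at 0.39–200 uM; increases and decreases were both fitted relative to DMSO.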

[9] = APR_HepG2_CellCycleArrest_72hr: Apredica 72-hour HepG2 Assay for Cell Cycle Arrest (AID 2282914); conditions: high-content imaging, actives raise or lower the signal
Procedure, shortened: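 Read-out is Hoechst-stained nuclear DNA content measured by automated fluorescence imaging (20x, six images per well), fitted in both directions relative to DMSO. Human HepG2 liver cells received 0.39–200 uM compound for 72 hr at 0.5% v/v DMSO.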

[10] = APR_HepG2_CellLoss_72hr: Apredica 72-hour HepG2 Assay for Cell Loss (AID 2282915); conditions: high-content imaging
Procedure, shortened: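 HepG2 cells exposed 72 h to compound at 0.39–200 uM (10 concentrations, duplicate) in 0.5% DMSO. Fixed with 3.7% formaldehyde and Hoechst 33342-stained. Imaged at 20x; nuclear count gives cell number, fitted bidirectionally versus DMSO.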

[11] = APR_HepG2_P-H2AX_72hr: Apredica 72-hour HepG2 Assay for H2AX Phosphorylation (AID 2282916); conditions: imaging, actives raise or lower the signal;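 note: phospho-histone H2A.x immunostain intensity per cell marking DNA damage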
Procedure, shortened: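 Phospho-H2A.x imaging endpoint in HepG2 after 72 hr compound exposure (0.39–200 uM, duplicate wells). Activity derived by bidirectional curve fitting with DMSO as baseline.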

[12] = APR_HepG2_MitoMembPot_72hr: Apredica 72-hour HepG2 Assay for Mitochondrial Membrane Potential (AID 2282917); conditions: imaging, actives raise or lower the signal
Procedure, shortened: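 HepG2 cells dosed 72 hr with compound at 0.39–200 uM in duplicate, 0.5% v/v DMSO final. Mitochondria stained with 250 nM MitoTracker Red CMXRos for 30 min before formaldehyde fixation, imaged by high-content fluorescence; bidirectional fit versus DMSO.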

[13] = APR_HepG2_MitoticArrest_72hr: Apredica 72-hour HepG2 Assay for Mitotic Arrest (AID 2282918); conditions: high-content imaging, actives raise or lower the signal
Procedure, shortened: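 Read-out is phospho-histone H3 immunofluorescence with Hoechst nuclear segmentation, imaged at 20x. Human HepG2 liver cells received ten concentrations (0.39–200 uM, final DMSO 0.5% v/v) for 72 hr before fixation. Gain or loss of signal was fitted relative to DMSO.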

[14] = APR_HepG2_MicrotubuleCSK_72hr: Apredica 72-hour HepG2 Assay for Microtubule CSK Stabilty (AID 2282919); conditions: HepG2 microtubule cytoskeleton, high-content imaging, actives raise or lower the signal
Procedure, shortened: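 HepG2, 72 hr cmpd exposure, 0.39–200 uM (10 pts, duplicate), 0.5% DMSO. 3.7% formaldehyde fix, 0.5% Triton perm, anti-alpha-tubulin/Cy5 plus Hoechst. HCS fluorescence intensity; bidirectional fit vs DMSO baseline; taxol as positive control.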

[15] = APR_HepG2_P-H2AX_24hr: Apredica 24-hour HepG2 Assay for H2AX Phosphorylation (AID 2282920); conditions: high-content imaging, actives raise or lower the signal
Procedure, shortened: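 HepG2, 24 hr, cpd 0.39–200 uM (10 conc, duplicate), DMSO 0.5% v/v final. Fix 3.7% formaldehyde, Triton X-100 permeabilize, anti-phospho-H2A.x 1:200 + Hoechst 2 ug/mL. Imaged, bidirectional fit vs DMSO.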

[16] = APR_HepG2_StressKinase_24hr: Apredica 24-hour HepG2 Assay for Stress Kinase (AID 2282922); conditions: HepG2 stress kinase (phospho-c-Jun) imaging, actives raise or lower the signal
Procedure, shortened: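 Read-out: phospho-c-Jun immunofluorescence (Cy3 secondary) quantified by high-content imaging at 20x, nuclei defined by Hoechst 33342. Human HepG2 liver cells dosed 24 hr, 0.39–200 uM, DMSO 0.5% v/v; gain or loss of signal fitted relative to DMSO.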

[17] = APR_HepG2_MitoMass_72hr: Apredica 72-hour HepG2 Assay for Mitochondrial Mass (AID 2282924); conditions: high-content imaging, actives raise or lower the signal;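 note: MitoTracker Red CMXRos stain intensity per cell imaged as mitochondrial mass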
Procedure, shortened: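 Read-out: MitoTracker Red fluorescence intensity from automated imaging (20x, six fields per well) in human HepG2 liver cells. Dosing ran 72 hr, 0.39–200 uM, 0.5% DMSO; bidirectional curve fitting versus DMSO baseline.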

[18] = APR_HepG2_StressKinase_72hr: Apredica 72-hour HepG2 Assay for Stress Kinase (AID 2282921); conditions: HepG2 stress kinase (phospho-c-Jun) imaging, actives raise or lower the signal
Procedure, shortened: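 Stress kinase signal reflects nuclear phospho-c-Jun staining in fixed, permeabilized cells exposed 72 h to compound at 0.39–200 uM; DMSO-normalized, fitted for increases or decreases.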

[19] = APR_HepG2_p53Act_24hr: Apredica 24-hour HepG2 Assay for p53 Activation (AID 2282913); conditions: high-content imaging, actives raise or lower the signal;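 note: p53 protein immunofluorescence averaged per cell in HepG2 with Hoechst nuclei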
Procedure, shortened: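 Human HepG2 liver cells; 24 hr cpd treatment, 0.39–200 uM, 0.5% DMSO final. Fixed in 3.7% formaldehyde, permeabilized with 0.5% Triton X-100, stained with anti-p53/Cy5 plus Hoechst 33342. Six images per well at 20x; gain or loss vs DMSO.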

[20] = APR_HepG2_p53Act_72hr: Apredica 72-hour HepG2 Assay for p53 Activation (AID 2282923); conditions: high-content imaging, actives raise or lower the signal;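 note: average cellular p53 protein immunofluorescence intensity in HepG2 cells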
Procedure, shortened: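 Fixed-cell p53 staining (sheep primary, Cy5 secondary) measured by fluorescence imaging following 72 hr treatment at 0.39–200 uM in 0.5% DMSO; DMSO served as negative control and baseline.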

Measured: AC50

NC(=O)N1c2ccccc2C=Cc2ccccc21
active: [1] 69.5 µM
not listed: [18] | [19] | [20]
inactive: all other assays above

O=c1[nH]cnc2c1ncn2[C@H]1CC[C@@H](CO)O1
active: [7] 0.039 µM
not listed: [18] | [19] | [20]
inactive: all other assays above

O=S(=O)(O)c1ccc(N=Nc2c(O)ccc3cc(S(=O)(=O)O)ccc23)cc1
not listed: [18] | [19] | [20]
inactive: all other assays above

COCc1nnc(-c2ccc[n+]([O-])c2)n1-c1c(Cl)c(Cl)cc2[nH]c(=O)c(=O)[nH]c12
not listed: [18] | [19] | [20]
inactive: all other assays above

C[C@@H](Oc1ccc(CNC(=O)c2cccnc2Oc2ccc3c(c2)OCO3)c(F)c1)C(=O)O
active: [7] 0.0391 µM
not listed: [18] | [19] | [20]
inactive: all other assays above

CCOc1ccc2[nH]cc(C(=O)NCc3ccccc3)c(=O)c2n1
active: [1] 69 µM | [6] 104 µM | [10] 106 µM | [11] 105 µM | [13] 109 µM
not listed: [18] | [19] | [20]
inactive: all other assays above

Cc1ncc([C@@H](CCCCCCc2ccc3c(n2)NCCC3)CC(=O)O)cn1
active: [6] 0.0392 µM | [8] 0.18 µM | [10] 0.944 µM | [11] 0.0391 µM | [13] 0.0971 µM | [14] 0.534 µM | [15] 0.0459 µM
not listed: [18] | [19] | [20]
inactive: all other assays above

NC(N)=O
not listed: [18] | [19] | [20]
inactive: all other assays above

CCCCCOC(C)=O
not listed: [19] | [20]
inactive: all other assays above

O=C1CN(N=Cc2ccc([N+](=O)[O-])o2)C(=O)N1
active: [4] 33.6 µM | [19] 58.6 µM | [10] 41.9 µM | [11] 65.2 µM | [13] 58.3 µM | [15] 56.7 µM | [20] 46.8 µM | [17] 90.5 µM
inactive: [1] | [6] | [7] | [8] | [12] | [18] | [16]

CC(C)CCCCCCOC(=O)C1CCCCC1C(=O)OCCCCCCC(C)C (stereo unspecified)
not listed: [18] | [19] | [20]
inactive: all other assays above

From PubChem BioAssay (EPA / NIEHS)
